Molecules are shown by their SMILES. The panel holds about 79,000 compounds, 15% with a hit somewhere; the sample as a whole holds those more often. Values without a mark were called inactive. Calls of active or inactive are those of the source. Rule as the data show it: active = growth inhibition above about 70%; inactive = the rest.

This experiment in a line: NCI Yeast Anticancer Drug Screen. Data for the mlh1 strain (AID 171).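 Also: 0% = growth of vehicle-treated control cultures of the same strain.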 Particulars: S. cerevisiae mlh1 strain growth inhibition, hits give high values. How it is done: Growth inhibition of yeast strains with defined genetic alterations is measured as a screen for potential anti-cancer activity. Selected strains with alterations in DNA damage repair or cell cycle control were exposed to compounds and growth inhibition was measured relative to vehicle treated controls. The strain used in this assay is mlh1

Take `COC(=O)c1cc(-c2ccc(C)cc2)[nH]c(=O)c1C#N`: the growth inhibition reads like this: (at 1.2 µM) -6%; (at 3.7 µM) -2%; (at 11.0 µM) 0%; (at 33.0 µM) 0%; (at 100.0 µM) -21%.

On to `O=C(O)C1CCCCC1c1c2ccc(=O)c(O)c-2oc2c(O)c(O)ccc12` (stereo not given), for which the growth inhibition reads like this: (at 1.2 µM) -30%; (at 3.7 µM) -9%; (at 11.0 µM) -33%; (at 33.0 µM) 38%; (at 100.0 µM) 74% (active).

On to `NC(=S)N/N=C\c1nccc2ccccc12`, for which the growth inhibition is, setting by setting: (at 1.2 µM) 3%; (at 3.7 µM) -9%; (at 11.0 µM) 34%; (at 33.0 µM) 97% (active); (at 100.0 µM) 99% (active).

For the molecule `O=C1c2ccccc2C(=O)c2c(NC3CCCCC3)ccc(Nc3ccc(S(=O)(=O)O)cc3)c21`, the growth inhibition is, setting by setting: (at 1.2 µM) -2%; (at 3.7 µM) -3%; (at 11.0 µM) 5%; (at 33.0 µM) 50%; (at 100.0 µM) 71% (active).

On to `COc1ccc2nc3cccc([N+](=O)[O-])c3c(NCCN(CCO)CCO)c2c1`, for which the growth inhibition reads like this: (at 1.2 µM) 5%; (at 3.7 µM) 25%; (at 11.0 µM) 61%; (at 33.0 µM) 84% (active); (at 100.0 µM) 86% (active).

As for `CC(=O)OCC(=O)C1(O)CCC2C3CCC4CCCCC4(C)C3CCC21C` (stereo not given), the growth inhibition runs as follows: (at 1.2 µM) -2%; (at 3.7 µM) -8%; (at 11.0 µM) 7%; (at 33.0 µM) 37%; (at 100.0 µM) 79% (active).

As for `CC(=O)Nc1ccc(SC(C)=O)cc1`, the growth inhibition is -25% (at 1.2 µM); -26% (at 3.7 µM); 6% (at 11.0 µM); 54% (at 33.0 µM); 86% (active) (at 100.0 µM).

For `NC1=NS(=O)(=O)N=C(N)C1=Cc1ccc([N+](=O)[O-])o1`, the growth inhibition by setting is: (at 1.2 µM) -7%; (at 3.7 µM) -6%; (at 11.0 µM) 2%; (at 33.0 µM) 33%; (at 100.0 µM) 98% (active).

The values above are taken from PubChem BioAssay (NCI).
